Experimental data published in PubChem BioAssay (EPA / NIEHS).
Records with an inconclusive call do not appear. Calls of active or inactive are those of the source. Rule for the calls, unless noted: active = hit-call score of the fitted dose curve at least 0.9, where 1 is the maximum; inactive = score below 0.9.

Key:
[1] = biological target: Cellular tumor antigen p53 (Homo sapiens) (UniProt P04637); assay: TOX21_p53_BLA_p2_ratio: Tox21 HCT-116 p53 Agonism Beta-lactamase Assay, Ratio, Phase 2 (AID 2283592; active = hit-call score of the fitted dose curve at least 0.9, where 1 is the maximum)
Cellular tumor antigen p53 (Homo sapiens), sequence (P04637 whole entry, looked up): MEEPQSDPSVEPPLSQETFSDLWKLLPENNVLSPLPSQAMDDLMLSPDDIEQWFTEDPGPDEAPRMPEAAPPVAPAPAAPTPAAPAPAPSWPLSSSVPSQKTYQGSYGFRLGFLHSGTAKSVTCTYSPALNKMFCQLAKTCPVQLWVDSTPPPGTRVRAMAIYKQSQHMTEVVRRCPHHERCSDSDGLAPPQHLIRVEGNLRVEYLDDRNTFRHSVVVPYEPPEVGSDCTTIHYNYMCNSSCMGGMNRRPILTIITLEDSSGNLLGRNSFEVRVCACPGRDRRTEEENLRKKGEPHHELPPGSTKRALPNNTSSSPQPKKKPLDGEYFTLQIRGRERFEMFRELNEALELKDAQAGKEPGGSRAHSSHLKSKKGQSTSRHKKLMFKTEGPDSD
Procedure, shortened: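 First, HCT116 reporter cells settle for 5 h at 37C. Next, DMSO compound solutions are pinned in (217-fold dilution) and left 16 h. Finally, CCF4-AM substrate is loaded 2 h at room temperature and the 460/530 nm ratio read.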

[2] = TOX21_p53_BLA_p3_viability: Viability Assessment in the Tox21 HCT-116 p53 Agonism Beta-lactamase Assay, Phase 3 (AID 2283593; active = hit-call score of the fitted dose curve at least 0.9, where 1 is the maximum;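 note: cells exposed to compound for 16 h before reading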)
Procedure, shortened: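 HCT116 cells, 4000/well, dosed 5 h after plating by pin transfer (217-fold dilution from DMSO stock) and incubated 16 h at 37C, 5% CO2. Viability read as ATP luminescence with CellTiter-Glo after 30 min at room temperature.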

[3] = biological target: Cellular tumor antigen p53 (Homo sapiens) (UniProt P04637); assay: TOX21_p53_BLA_p3_ratio: Tox21 HCT-116 p53 Agonism Beta-lactamase Assay, Ratio, Phase 3 (AID 2283596; active = hit-call score of the fitted dose curve at least 0.9, where 1 is the maximum)
Procedure, shortened: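 Cells were seeded at 4000/well, rested 5 h at 37C, then dosed with DMSO compound solutions (217-fold dilution) for 16 h. CCF4-AM substrate was loaded for 2 h at room temperature, and the 460/530 nm emission ratio was fitted for gain of signal versus DMSO.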

[4] = TOX21_p53_BLA_p4_viability: Viability Assessment in the Tox21 HCT-116 p53 Agonism Beta-lactamase Assay, Phase 4 (AID 2283597; active = hit-call score of the fitted dose curve at least 0.9, where 1 is the maximum;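 note: hits lower the luminescence signal meaning cytotoxicity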)
Procedure, shortened: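 4000 HCT116 cells per well; 5 h attachment; compounds from DMSO, 217-fold dilution; 16 h at 37C. Then CCF4-AM, 2 h RT, followed by CellTiter-Glo, 30 min RT, luminescence. Decrease = cytotoxicity.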

[5] = biological target: Cellular tumor antigen p53 (Homo sapiens) (UniProt P04637); assay: TOX21_p53_BLA_p5_ratio: Tox21 HCT-116 p53 Agonism Beta-lactamase Assay, Ratio, Phase 5 (AID 2283599; active = hit-call score of the fitted dose curve at least 0.9, where 1 is the maximum)
Procedure, shortened: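 HCT-116 p53-bla cells (4000/well) plated 5 h, dosed with compound (217-fold DMSO dilution) for 16 h at 37 C; CCF4-AM substrate 2 h at room temperature. Activity is the 460/530 nm emission ratio (405 nm excitation), fitted in gain-of-signal direction versus DMSO.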

[6] = TOX21_p53_BLA_p5_viability: Viability Assessment in the Tox21 HCT-116 p53 Agonism Beta-lactamase Assay, Phase 5 (AID 2283600; active = hit-call score of the fitted dose curve at least 0.9, where 1 is the maximum)
Procedure, shortened: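 Decreased CellTiter-Glo luminescence denotes lost viability. Exposure: 16 h at 37C, 5% CO2, with compounds from DMSO stocks diluted 217-fold in wells of 4000 cells.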

[7] = biological target: Cellular tumor antigen p53 (Homo sapiens) (UniProt P04637); assay: TOX21_p53_BLA_p4_ratio: Tox21 HCT-116 p53 Agonism Beta-lactamase Assay, Ratio, Phase 4 (AID 2283601; active = hit-call score of the fitted dose curve at least 0.9, where 1 is the maximum)
Procedure, shortened: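 HCT-116 p53 beta-lactamase reporter cells (4000/well) preincubated 5 h, then compound (217-fold dilution of DMSO stock) for 16 h at 37C. CCF4-AM substrate added 2 h at room temperature; 460/530 nm emission ratio fitted upward versus DMSO.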

[8] = CCTE_Shafer_MEA_acute_firing_rate_mean: CCTE's Neural Acute Assay for Mean Firing Rate, Shafer Lab (AID 2284009);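 note: analyzed for loss of signal so actives lower firing rate relative to DMSO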
Procedure, shortened: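 Rat cortical neuron cultures matured to DIV 13 or 15, equilibrated 20 min at 37 C, then recorded 40 min for baseline. Compound (0.03-40 uM) added and a further 40 min recorded; percent change in mean firing rate calculated per well.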

[9] = CCTE_Shafer_MEA_acute_burst_number: CCTE's Neural Acute Assay for Single-Electrode Bursts, Shafer Lab (AID 2284013)
Procedure, shortened: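 Percent change in single-electrode burst number per well, from 40-min recordings taken before and after adding compound (0.03-40 uM) to primary rat cortical neurons on MEA plates at DIV 13 or 15, 37 C.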

[10] = CCTE_Shafer_MEA_acute_burst_duration_mean: CCTE's Neural Acute Assay for Mean Burst Duration, Shafer Lab (AID 2284014);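 note: hits are decreases in mean burst duration relative to DMSO controls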
Procedure, shortened: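 Rat cortical cultures, DIV 13/15; 40 min baseline, then 40 min with compound (0.03-40 uM), 37 C. Spikes: 300-5000 Hz band-pass, 8x rms threshold. Read-out: % change in mean single-electrode burst duration, DMSO-referenced, loss direction.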

[11] = CCTE_Shafer_MEA_acute_interburst_interval_mean: CCTE's Neural Acute Assay for Mean Interburst Interval, Shafer Lab (AID 2284016);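 note: percent change of mean interburst interval versus each well's own pre-dose baseline; curves fitted for decrease in interburst interval relative to DMSO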
Procedure, shortened: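 Primary rat cortical neurons on 16-electrode MEA wells were recorded 40 min at baseline on DIV 13 or 15, then 40 min after compound (0.03-40 uM), at 37 C. Value is percent change in mean interburst interval per well, DMSO as negative control.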

[12] = CCTE_Shafer_MEA_acute_burst_percentage_mean: CCTE's Neural Acute Assay for Percentage of Spikes in a Burst, Shafer Lab (AID 2284017);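 note: curve fitted for loss of signal so potency reflects decreased burst percentage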
Procedure, shortened: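 Primary rat cortical neurons on 16-electrode MEA wells; 40 min baseline recorded at DIV 13 or 15, then 40 min after compound (0.03-40 uM) at 37 C. Well-mean fraction of spikes in single-electrode bursts; percent change from baseline, DMSO as negative control.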

[13] = CCTE_Shafer_MEA_acute_burst_percentage_std: CCTE's Neural Acute Assay for Standard Deviation of Burst Percentage, Shafer Lab (AID 2284018);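 note: fitted in the negative direction so actives lower burst percentage SD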
Procedure, shortened: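 Rat primary cortical neurons on 48-well MEAs, DIV 13 or 15, 37 C. 40-min baseline then 40-min recording with compound (0.03-40 uM); well-level SD of per-electrode burst spike percentage, expressed as percent change from baseline.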

[14] = CCTE_Shafer_MEA_acute_per_network_burst_spike_number_mean: CCTE's Neural Acute Assay for Average Number of Spikes in a Network Burst, Shafer Lab (AID 2284019)
Procedure, shortened: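 Rat cortical cultures, DIV 13/15; spike threshold 8x rms noise, 300-5000 Hz band-pass, 12.5 kHz sampling; wells need >/= 10 active electrodes. Compound 0.03-40 uM, 40 min, 37 C; % change vs own baseline, DMSO negative control.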

[15] = CCTE_Shafer_MEA_acute_per_network_burst_spike_number_std: CCTE's Neural Acute Assay for Standard Deviation of Number of Spikes in a Network Burst, Shafer Lab (AID 2284020);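 note: fitted for decrease in spike-number SD versus DMSO so actives lower it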
Procedure, shortened: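 Rat cortical cultures, DIV 13/15, 37 C; 20-min stabilisation, 40-min baseline, compound 0.03-40 uM, 40-min re-record. Spikes detected at 8x rms noise (300-5000 Hz band-pass). Readout: % change from baseline in per-burst spike-number SD.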

[16] = CCTE_Shafer_MEA_acute_network_burst_percentage: CCTE's Neural Acute Assay for Percentage of Network Bursts, Shafer Lab (AID 2284022);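 note: curves fitted for loss so actives lower network burst percentage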
Procedure, shortened: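 Rat primary cortical neuron networks on 48-well MEA plates, DIV 13 or 15, treated acutely with compound (0.03-40 uM, at least three wells). Percent of spikes within network bursts compared between 40-min recordings before and during exposure at 37 C, expressed as percent change.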

[17] = CCTE_Shafer_MEA_acute_cross_correlation_area: CCTE's Neural Acute Assay for Area of Cross Correlation, Shafer Lab (AID 2284024);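 note: curves fitted for loss of cross-correlation area so actives lower synchrony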
Procedure, shortened: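 Rat primary cortical neurons on 48-well MEA, DIV 13 or 15; compounds 0.03-40 uM. Baseline and post-exposure 40 min recordings at 37 C; percent change in area under pooled inter-electrode cross-correlation near zero lag, relative to DMSO.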

[18] = CCTE_Shafer_MEA_acute_cross_correlation_HWHM: CCTE's Neural Acute Assay for Cross Correlation at Half Width at Half Maximum, Shafer Lab (AID 2284026);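 note: percent change per well from pre-dose baseline in spike cross-correlogram half width; hits are a decrease in cross-correlogram half width relative to DMSO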
Procedure, shortened: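 Rat primary cortical neurons on 48-well MEA plates; 40-min baseline and 40-min post-exposure recordings at 37 C on DIV 13 or 15, compounds 0.03-40 uM. Spikes detected at 8x rms noise; percent change in cross-correlogram HWHM per well vs baseline.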

[19] = CCTE_Shafer_MEA_acute_synchrony_index: CCTE's Neural Acute Assay for Synchrony, Shafer Lab (AID 2284027);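 note: network synchrony index of spontaneous spiking in primary rat cortical neurons on MEAs; fitted for loss of signal so actives lower synchrony relative to DMSO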
Procedure, shortened: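 Plates equilibrated 20 min at 37 C, baseline recorded 40 min, compound (0.03-40 uM) added, then 40 min more recorded. Cells: primary rat cortical neurons, DIV 13 or 15. Per-well synchrony index change analysed in negative direction against DMSO.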

[20] = CCTE_Shafer_MEA_dev_firing_rate_mean: CCTE's Neural Network Formation Assay for Mean Firing Rate, Shafer Lab (AID 2284031)
Procedure, shortened: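 Steps: seed rat cortical cells (1.5 x 10^5/well) with laminin on PEI-coated MEA; dose day 0; record DIV 5/7/9/12, full media and compound exchange after DIV 5 and 9 recordings; compute well-mean firing rate AUC.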

[21] = CCTE_Shafer_MEA_dev_per_burst_spike_percent: CCTE's Neural Network Formation Assay for Percent of Spikes in a Burst, Shafer Lab (AID 2284032);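 note: fitted as a decrease in burst spike percentage below DMSO baseline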
Procedure, shortened: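 Value is trapezoidal AUC over recordings on days 5, 7, 9 and 12 of the well-mean fraction of spikes falling in single-electrode bursts; rat cortical cultures exposed continuously from plating, treatment renewed DIV 5 and 9, fitted downward against DMSO.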

[22] = CCTE_Shafer_MEA_dev_active_electrodes_number: CCTE's Neural Network Formation Assay for Number of Active Electrodes, Shafer Lab (AID 2284040; active = hit-call score of the fitted dose curve at least 0.9, where 1 is the maximum;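 note: potency for loss of active electrodes versus DMSO so lower counts are hits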)
Procedure, shortened: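 Counts electrodes per well firing at least 5 spikes/min, recorded on days 5, 7, 9 and 12 in rat cortical cultures dosed continuously from plating (treatment refreshed DIV 5, 9). Value is the area under the curve over recordings, fitted downward relative to DMSO.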

[23] = CCTE_Shafer_MEA_dev_burst_rate: CCTE's Neural Network Formation Assay for Burst Rate, Shafer Lab (AID 2284042)
Procedure, shortened: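 Rat primary cortical cultures on PEI/laminin MEA; compound from plating, re-dosed at DIV 5, 9 media change. Single-electrode bursts/recording length, well mean of active electrodes; AUC over DIV 5–12 recordings; loss-of-signal vs DMSO.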

[24] = CCTE_Shafer_MEA_dev_bursting_electrodes_number: CCTE's Neural Network Formation Assay for Number of Bursting Electrodes, Shafer Lab (AID 2284043; active = hit-call score of the fitted dose curve at least 0.9, where 1 is the maximum;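 note: potency is for loss of bursting electrodes relative to DMSO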)
Procedure, shortened: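 Rat cortical primary neurons, 48-well MEA, 16 electrodes/well; dosing DIV 0–12, re-dosed with full media change DIV 5, 9. Recordings DIV 5/7/9/12, AxIS adaptive spike detector; bursting electrode = ≥1 burst/2 min. AUC across days; loss of signal vs DMSO.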

[25] = CCTE_Shafer_MEA_dev_per_burst_interspike_interval: CCTE's Neural Network Formation Assay for Burst Interspike Interval, Shafer Lab (AID 2284044);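 note: potency for a decrease of within-burst interspike interval below DMSO level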
Procedure, shortened: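 Primary rat cortical neurons on 48-well MEA plates, exposed from day 0 through day 12, treatment renewed at DIV 5 and 9. Within-burst interspike interval recorded days 5, 7, 9, 12, well-averaged, summarised as AUC; negative fit versus DMSO.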

Measured: AC50

CC1(C)[C@H](C=C(Cl)Cl)[C@@H]1C(=O)O[C@@H](C#N)c1cccc(Oc2ccccc2)c1
active: [11] 1120 nM | [12] 2240 nM | [15] 682 nM | [16] 2980 nM | [17] 170 nM | [18] 15000 nM | [19] 1390 nM | [21] 8960 nM | [22] 15000 nM | [24] 8640 nM | [25] 4060 nM
inactive: all other assays above
